Data on 14 compounds can be found in PubChem BioAssay (NCI).

About 83,000 compounds went through this panel and 20% of them were active in at least one assay; those are over-represented in the sample as a whole.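 Results are percent growth after 48 hours of single-concentration exposure. 100 means growth as in untreated cells, lower positive values show inhibition; negative values down to -100 show cell death.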 Calls of active or inactive are those of the source. Rule for the calls: active = growth percent below 10; inactive = the rest.

This assay concerns HL-60(TB) leukemia. Kind of assay: NCI-60 one-dose screen, 48 h (100 = growth as untreated, 0 = no growth, -100 = all killed). The note with it: 10 µM unless noted.
In the case of `CC(OC(=O)Nc1cccc(Cl)c1)C(=O)O` (centres undefined), the growth was 90.2% (inactive).

Consider `CCN1CCN(c2ccc(Nc3ncc4ccc5ncn(C(C)C)c5c4n3)nc2)CC1`, for which the growth is -36.3% (active).

Turning to `O=C(Nc1ccccc1Cl)Oc1ccc2ccccc2c1`, the growth is 72.3% (inactive).

Regarding `c1ccc(-c2cc3n4c(-c5ccccc5)nn(-c5ccccc5)c4cnc-3n2)cc1`, the growth was 120% (inactive).

As to `O=C(/C=C/c1ccc(Cl)cc1)/C=C/c1cc2ccccc2[nH]c1=O`, the growth is 55.6% (inactive).

For the compound `COc1cc2ncnc(Nc3ccc(S(=O)(=O)Nc4cc(C)on4)cc3)c2cc1OCCCN1CCOCC1`, the growth was 101% (inactive).

As for `COC1C(O)CC(OC2CC(OC3CC(O[C@@H]4C(=O)c5c(cc6cc(OC7CC(OC8CC(O)C(O)C(C)O8)C(O)C(C)O7)c(C)c(O)c6c5O)CC4[C@H](OC)C(=O)O)OC(C)C3O)OC(C)C2O)OC1C` (some centres undefined), the growth is 60.5% (inactive).

Take `CN(C)c1ccc(C2CC(c3ccccc3)=NN2/C=C2\SC(=O)NC2=O)cc1` (centres undefined): the growth was 84.7% (inactive).

In the case of `COc1ccc(C(=O)/C=C/c2ccccn2)c(O)c1`, the growth was 23.4% (inactive).

Turning to `CC(C)(C)N1CCC1C(N)=O` (centres undefined), the growth was 92.4% (inactive).

For `O=c1[nH]n(-c2ccccc2)c(=O)cc1Cl`, the growth was 103% (inactive).

For the compound `COc1ccc(NC(=O)c2cccc(C3CCc4c(cc(OC)c(OC)c4OC)O3)c2)cc1` (centres undefined), the growth was -8.38% (active).

Turning to `CCN=c1cc2sc3cc(NCC)c(C)cc3nc-2cc1C`, the growth was 2.7% (active).

`C=C(C)[C@@H]1CC[C@]2(C)[C@H](C(=O)C=C3[C@@H]4C[C@](C)(C(=O)N5CCN(C)CC5)CC[C@]4(C)CC[C@]32C)[C@@]1(C)CCC#N`: the growth was -22% [100 µM] (active).
